Laboratory results published in the supplement of paper PMC10646978.
± gives the standard deviation.

Legend:
Details in all cases: modulator concentration 10 µM
[1] = tested on: RAW-Dual (murine macrophage reporter line); experiment: NF-kB reporter (SEAP) activity fold change vs agonist alone; higher = enhanced NF-kB activity
Summary of the method: (§1)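 In 384-well plates holding 50 000 RAW-Dual murine macrophage reporter cells per well, compound at 10 μM final was pre-incubated for 1 hour at 37 °C, after which a PRR agonist was added overnight. Supernatant SEAP read with QUANTI-Blue at 620 nm absorbance reported NF-κB, and Lucia luciferase read with QUANTI-Luc luminescence reported IRF. Fold change values come from dividing each reporter signal by the mean of agonist-only control wells on the same plate, averaged over replicate plates with propagated errors.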

[2] = tested on: RAW-Dual (murine macrophage reporter line); experiment: IRF reporter (Lucia luciferase) activity fold change vs agonist alone; higher = enhanced IRF activity
Summary of the method: as §1

[3] = tested on: RAW-Dual (murine macrophage reporter line); experiment: viability score (confluency relative to resting cells, overnight) (fraction); higher = more viable, active = viable (0.7 or more)
Summary of the method: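 RAW-Dual macrophages in 384-well plates were exposed overnight to compound at 10 μM final. Confluency was imaged with IncuCyte, and two confluency masks were generated with IncuCyte software over all imaged wells. The viability score is confluency expressed relative to resting cells. Compounds were called viable if both masks exceeded 70% of resting cells.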

[4] = agonist: CpG ODN 1826 0.5 ug/mL

Row | Structure (SMILES) | NF-kB reporter [1, 4] | NF-kB reporter ([1]; agonist: LPS 0.1 ug/mL) | NF-kB reporter ([1]; agonist: MPLA […]) | IRF reporter ([2]; agonist: 3'3'-cGAMP 10 ug/mL) | IRF reporter ([2]; agonist: LPS 0.1 ug/mL) | IRF reporter ([2]; agonist: MPLA […]) | viability score [3]
1 | O=C(CC1Sc2ccccc2NC1=O)Nc1ccccc1Cl (configuration not stated) | 1 ± 0.079 | 0.989 ± 0.067 | 1.01 ± 0.036 | 1.15 ± 0.21 | 1.04 ± 0.043 | 1.04 ± 0.15 | 1 (active)
2 | COC(CNC(=O)c1cccc(Br)c1)c1ccccc1C (configuration not stated) | 0.649 ± 0.056 | 0.999 ± 0.097 | 0.873 ± 0.04 | 0.832 ± 0.032 | 0.96 ± 0.1 | 0.901 ± 0.21 | 1 (active)
3 | CCN1CCN(Cc2ccc(Nc3ncc(F)c(-c4cc(F)c5nc(C)n(C(C)C)c5c4)n3)nc2)CC1.CS(=O)(=O)O | 0.095 ± 0.023 | 0.793 ± 0.04 | 3.04 ± 0.21 | 0.29 ± 0.018 | 0.19 ± 0.035 | 0.314 ± 0.03 | 0.852 (active)
4 | O=C(C=Cc1ccccc1)NC(NC(=S)Nc1cccc(O)c1)C(Cl)(Cl)Cl (configuration not stated) | 0.835 ± 0.074 | 0.803 ± 0.1 | 0.972 ± 0.099 | 0.737 ± 0.024 | 1.25 ± 0.23 | 1.3 ± 0.28 | 1.03 (active)
5 | CSc1nnc(CSc2nc(C)cc(C)n2)n1-c1cccc(C(F)(F)F)c1 | 0.958 ± 0.041 | 0.862 ± 0.071 | 1.17 ± 0.07 | 0.961 ± 0.053 | 1.36 ± 0.34 | 1.37 ± 0.44 | 0.953 (active)
6 | O=C(O)C=Cc1ccc2c(c1)OCCO2 | 1 ± 0.077 | 0.902 ± 0.075 | 1.14 ± 0.12 | 1.07 ± 0.059 | 1.35 ± 0.2 | 1.47 ± 0.33 | 1.02 (active)
7 | Cc1nnc(C(=O)NC(C)(C)c2nc(C(=O)NCc3ccc(F)cc3)c(O)c(=O)n2C)o1 | 1.08 ± 0.19 | 1.09 ± 0.13 | 0.935 ± 0.056 | 0.878 ± 0.029 | 1.27 ± 0.15 | 0.988 ± 0.076 | 0.992 (active)
8 | Cn1cnc2c(F)c(Nc3ccc(Br)cc3F)c(C(=O)NOCCO)cc21 | 0.822 ± 0.071 | 0.65 ± 0.052 | 0.666 ± 0.04 | 0.777 ± 0.045 | 1.17 ± 0.23 | 1.35 ± 0.45 | 0.248 (inactive)
9 | CCOC(=O)C1=C(C)N(c2ccc(OC)cc2)C(=O)C1=Cc1ccc(C(C)C)cc1 | 0.903 ± 0.067 | 1.01 ± 0.083 | 0.804 ± 0.1 | 0.883 ± 0.03 | 1.36 ± 0.21 | 1.33 ± 0.12 | 0.997 (active)
10 | CN(C)[C@@H]1C(O)=C(C(N)=O)C(=O)[C@@]2(O)C(O)=C3C(=O)c4c(O)ccc(Cl)c4[C@@H](O)[C@H]3C[C@@H]12.Cl | 1.29 ± 0.098 | 0.965 ± 0.055 | 1.17 ± 0.038 | 0.728 ± 0.048 | 0.971 ± 0.068 | 0.828 ± 0.12 | 0.984 (active)
11 | CN1CCN(c2nc3c(=O)[nH]cnc3n2C2OC(CO)C(O)C2O)CC1 (configuration not stated) | 0.979 ± 0.11 | 1.03 ± 0.071 | 0.904 ± 0.084 | 1.01 ± 0.089 | 1.22 ± 0.082 | 1.08 ± 0.25 | 1.01 (active)
12 | CC12CC3CC(C)(C1)CC(N)(C3)C2.Cl | 0.831 ± 0.1 | 0.892 ± 0.086 | 0.855 ± 0.074 | 1.24 ± 0.056 | 1.2 ± 0.099 | 1.14 ± 0.095 | 0.978 (active)
13 | COc1cc(/C=C/C(=O)/C=C(O)/C=C/c2ccc(O)c(OC)c2)ccc1O | 0.662 ± 0.16 | 1.14 ± 0.32 | 2.02 ± 0.15 | 0.0871 ± 0.0028 | 0.279 ± 0.091 | 0.517 ± 0.041 | 0.272 (inactive)
14 | COc1cc2c(Oc3ccc4[nH]c(C)cc4c3F)ncnc2cc1OCCCN1CCCC1 | 0.607 ± 0.097 | 1.03 ± 0.052 | 1.09 ± 0.11 | 0.927 ± 0.043 | 1.22 ± 0.082 | 1.35 ± 0.12 | 1 (active)
15 | O=C(NC1CC(=O)N(c2ccc(F)cc2)C1)c1ccc(Cl)cc1 (configuration not stated) | 1.06 ± 0.054 | 1.11 ± 0.088 | 0.877 ± 0.039 | 0.944 ± 0.064 | 1.24 ± 0.11 | 1.2 ± 0.3 | 0.991 (active)
16 | O=C1CC(c2ccc(O)cc2)Oc2cc(O)cc(O)c21 (configuration not stated) | 1.31 ± 0.34 | 1.27 ± 0.17 | 1.21 ± 0.077 | 0.746 ± 0.031 | 1.09 ± 0.14 | 1.13 ± 0.11 | 1 (active)
17 | CC(CCc1ccccc1)NCC(O)c1ccc(O)c(C(N)=O)c1.Cl (configuration not stated) | 1.04 ± 0.15 | 1.18 ± 0.088 | 1.1 ± 0.061 | 0.944 ± 0.033 | 1.11 ± 0.095 | 1.22 ± 0.23 | 0.984 (active)
18 | NC(=O)c1cccc2cn(-c3ccc([C@@H]4CCCNC4)cc3)nc12 | 0.187 ± 0.014 | 0.573 ± 0.051 | 0.85 ± 0.072 | 0.508 ± 0.051 | 0.559 ± 0.07 | 0.977 ± 0.088 | 0.887 (active)
19 | CCOC(=O)C1=CC2(CC)CCCN3CCc4c(n1c1ccccc41)C32 (configuration not stated) | 0.79 ± 0.061 | 0.928 ± 0.078 | 0.915 ± 0.09 | 0.963 ± 0.032 | 1.3 ± 0.13 | 1.4 ± 0.21 | 1.03 (active)
20 | Cc1c(C#N)sc2nc(-c3ccccc3)nc(N=CN(C)C)c12 | 1.01 ± 0.086 | 1.05 ± 0.095 | 0.952 ± 0.027 | 0.94 ± 0.056 | 0.971 ± 0.078 | 1.03 ± 0.18 | 1 (active)
21 | COc1ccc(C2OCC3C(c4ccc(OC)c(OC)c4)OCC23)cc1OC (configuration not stated) | 1.18 ± 0.091 | 1.03 ± 0.094 | 1.08 ± 0.11 | 1.11 ± 0.088 | 1.07 ± 0.13 | 1.21 ± 0.23 | 1.01 (active)
22 | Cc1cc2ncc3c(n2n1)CCN(S(=O)(=O)N(C)C)C3 | 0.989 ± 0.11 | 1.01 ± 0.097 | 0.938 ± 0.043 | 1.03 ± 0.071 | 1.09 ± 0.081 | 1.05 ± 0.08 | 1 (active)
23 | Cl.O=C(c1ccc(OCCN2CCCCC2)cc1)c1c(-c2ccc(O)cc2)sc2cc(O)ccc12 | 0.106 ± 0.015 | 1.14 ± 0.27 | 2.12 ± 0.12 | 0.55 ± 0.023 | 0.901 ± 0.24 | 1.5 ± 0.18 | 0.254 (inactive)
24 | O=c1cccnn1CC1CN(c2ncc(Br)cn2)C1 | 1.04 ± 0.32 | 1.08 ± 0.072 | 1.07 ± 0.096 | 0.964 ± 0.044 | 0.966 ± 0.17 | 1.05 ± 0.23 | 1 (active)
25 | O=C(CCN1C(=O)c2cccc([N+](=O)[O-])c2C1=O)Nc1ccc(F)cc1 | 1.01 ± 0.13 | 1.02 ± 0.069 | 1.02 ± 0.035 | 0.875 ± 0.082 | 0.958 ± 0.099 | 1.07 ± 0.23 | 1 (active)
26 | O=c1ccc2cc(O)c(O)cc2o1 | 1.34 ± 0.34 | 0.878 ± 0.044 | 1.03 ± 0.16 | 0.736 ± 0.026 | 1.34 ± 0.2 | 1.2 ± 0.12 | 0.986 (active)
